From PubChem BioAssay (EPA / NIEHS)
Where “and” joins values, the source holds several entries; their conditions need not be identical. Identical values can stand only once. Results filed as inconclusive are left out. The source holds several records for some structures; these can differ, active in one and inactive in another. Calls of active or inactive are those of the source. How the source made its calls: active means hit-call score of the fitted dose curve at least 0.9, where 1 is the maximum; inconclusive means response in the unintended direction; inactive means score below 0.9.

What follows are molecules tested against Peroxisome proliferator-activated receptor gamma (Homo sapiens) (UniProt P37231) (assay: NVS_NR_hPPARg: NovaScreen (NVS) Nuclear Receptor Binding Assay for human Peroxisome Proliferator-activated Receptor gamma (PPARg) (AID 2283370)).
Procedure: NVS_NR_hPPARg is a biochemical, single-readout assay that uses extracted gene-proteins in a cell-free assay. Measurements were taken 2 hours after chemical dosing in a 384-well plate.NVS_NR_hPPARg is one of one assay component(s) measured or calculated from the NVS_NR_hPPARg assay. It is designed to make measurements of fluorescent polarization, a form of binding reporter, as detected with fluorescence polarization signals by Fluorescence Polarization technology.Data from the assay component NVS_NR_hPPARg was analyzed into 1 assay endpoint. This assay endpoint, NVS_NR_hPPARg, was analyzed in the positive analysis fitting direction relative to DMSO as the negative control and baseline of activity. Using a type of binding reporter, loss-of-signal activity can be used to understand changes in the binding as they relate to the gene PPARG. Furthermore, this assay endpoint can be referred to as a primary readout, because the performed assay has only produced 1 assay endpoint. To generalize the intended target to other relatable targets, this assay endpoint is annotated to the nuclear receptor intended target family, where the subfamily is non-steroidal.
Binding assays used specific radioligands (tritiated, iodinated) with non-radioactive competitive displacement ligands in agonist or antagonist protocols (as indicated) and various reference compounds and inhibitors to titrate specific binding to receptors and transporters. Most enzyme assays (CYPs, kinases, phosphatases, proteases, HDACs) used recombinant protein and specific substrates (fluorescence mostly, some colorimetric and radioactive) and inhibitors, followed by a biochemical separation of substrate and product. All assays for the biochemical HTS were initially run in duplicate at a single concentration (10 uM for CYP450 assays and 25 uM for all others). […] Each assay was run with positive and negative controls, and concurrent controls on every plate. The follow-up (secondary) screen tested active chemical-pairs in concentration series, as well as a few additional assays not tested in the primary screen, some selected negative inactives, and several cases re-run in the concentration series for confirmatory purposes.

Sequence of Peroxisome proliferator-activated receptor gamma (Homo sapiens) (P37231 whole entry, looked up): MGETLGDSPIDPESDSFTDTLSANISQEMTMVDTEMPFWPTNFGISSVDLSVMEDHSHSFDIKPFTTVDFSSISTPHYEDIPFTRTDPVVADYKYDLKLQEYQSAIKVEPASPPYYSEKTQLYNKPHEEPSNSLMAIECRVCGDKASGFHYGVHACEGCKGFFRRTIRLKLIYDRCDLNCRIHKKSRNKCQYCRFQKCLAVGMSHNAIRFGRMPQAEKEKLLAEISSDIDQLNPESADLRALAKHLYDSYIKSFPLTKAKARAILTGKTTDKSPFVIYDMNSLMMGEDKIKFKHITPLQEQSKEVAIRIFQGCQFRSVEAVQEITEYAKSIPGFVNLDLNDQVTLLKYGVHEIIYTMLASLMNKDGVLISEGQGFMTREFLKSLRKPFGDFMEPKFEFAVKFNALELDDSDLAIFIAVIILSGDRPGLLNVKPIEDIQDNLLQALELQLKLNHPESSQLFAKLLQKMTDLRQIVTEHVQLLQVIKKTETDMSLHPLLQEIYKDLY

Row | Structure (SMILES) | AC50 | outcome
1 | CC(c1ccc(O)cc1)(c1ccc(O)cc1)c1ccc(O)cc1 | 4.96 µM (active) | –
2 | ClC1=C(Cl)[C@]2(Cl)[C@@H]3[C@@H]4C[C@@H]([C@H]5O[C@@H]45)[C@@H]3[C@@]1(Cl)C2(Cl)Cl | – | inactive
3 | O=C(O)C(F)(F)C(F)(F)C(F)(F)C(F)(F)C(F)(F)C(F)(F)C(F)(F)C(F)(F)C(F)(F)F | 8.21 µM (active) | –
4 | COc1ccc(O)c(C(C)(C)C)c1 | – | inactive
5 | CC(C)(c1ccccc1)c1ccc(O)cc1 | 25 µM (active) | inactive
6 | NS(=O)(=O)C(F)(F)C(F)(F)C(F)(F)C(F)(F)C(F)(F)C(F)(F)C(F)(F)C(F)(F)F | – | inactive
7 | Nn1cnnc1 | – | inactive
8 | Cc1cccc(C)c1N | 0.0218 µM (active) | –
9 | Oc1ccc(C(c2ccc(O)cc2)(C(F)(F)F)C(F)(F)F)cc1 | 30.1 µM (active) and 25 µM (active) and 19.6 µM (active) | inactive
10 | Cc1cc2c3c(c1)C(c1ccccc1)=N[C@@H](NC(=O)c1ccncc1)C(=O)N3CC2 | 4.96 µM (active) | –
11 | O=C(O)C(F)(F)C(F)(F)C(F)(F)C(F)(F)C(F)(F)C(F)(F)C(F)(F)C(F)(F)F | – | inactive
12 | Nc1ccc(-c2ccc(N)cc2)cc1 | – | inactive
13 | CCC(=O)O[C@H]1CC[C@H]2[C@@H]3CCC4=CC(=O)CC[C@]4(C)[C@H]3CC[C@]12C | – | inactive
14 | O=C(NC(=O)c1cc(F)c(F)cc1Cl)Nc1cc(F)ccc1N1CCC(C(=O)O)CC1 | – | inactive
15 | CCC(C)(c1ccc(O)cc1)c1ccc(O)cc1 | 5.51 µM (active) | –
16 | CCC(C)c1cc([N+](=O)[O-])cc([N+](=O)[O-])c1O (configuration not stated) | – | inactive
17 | O=NN(c1ccccc1)c1ccccc1 | – | inactive
18 | CCCCCCCCCC[N+](C)(C)CCCCCCCCCC | – | inactive
19 | O=S(=O)(O)C(F)(F)C(F)(F)C(F)(F)C(F)(F)C(F)(F)C(F)(F)F | – | inactive
20 | CCCCCCCCCc1ccc(O)cc1 | – | inactive
21 | CCCCCCCCOC(=O)c1ccccc1C(=O)OCCCCCCCC | – | inactive
22 | CO/C=C(/C(=O)OC)c1ccccc1COc1cccc(C(F)(F)F)n1 | – | inactive
23 | CC(C)C(=O)OCC(C)(C)C(OC(=O)C(C)C)C(C)C (configuration not stated) | – | inactive
24 | Oc1ccc(Cl)cc1Cl | – | inactive
25 | Oc1c(Cl)c(Cl)c(Cl)c(Cl)c1Cl | – | inactive
